Data: PubChem BioAssay (NCATS)
Records with an inconclusive call do not appear. A number with no mark means an inactive call. The call rests on the fitted dose curve; in most records, active means well fitted activation curve with a large enough effect; inconclusive means small, poorly fitted or top-dose-only effect; inactive means flat fitted curve, though single readings scatter.

Assay: qHTS for Activators of Parkin Expression: LOPAC Validation Assay (NLuc Reporter) (AID 720572)
Details: Parkin promoter NanoLuc reporter cells, luminescence; series mostly up to 46.1 µM; activation: at the top concentration
Method in brief: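 NLuc signal, read 10 min after reagent and following a prior FLuc read, is normalized to DMSO (0) and positive controls (100%). Cells: neuronal Parkin-promoter coincidence reporter line; compounds tested 7-point, 24 h, 37 C, 5% CO2.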

| SMILES | activation [%] |
| --- | --- |
| N[C@@H](CC(=O)O)C(=O)O | -3.08 |
| N=c1ccn2c(n1)O[C@H]1[C@H](O)[C@@H](CO)O[C@H]12 | -13.2 |
| CCCCCCCCCCCCCCCC(=O)OC(CC(=O)O)C[N+](C)(C)C (centres undefined) | -0.703 |
| NC(=O)C1=CN(C2OC(COP(=O)(O)OP(=O)(O)OC[C@H]3O[C@@H](n4cnc5c(N)ncnc54)[C@H](OP(=O)(O)O)[C@@H]3O)C(O)C2O)C=CC1 (some centres undefined) | -2.83 |
| N#C/C(=C\c1c[nH]c2ccccc12)C(=O)c1ccc(O)c(O)c1 | 12 |
| Cc1ccc(S(=O)(=O)/C=C/C#N)cc1 | -19.8 |
| CCCC1(C)C(C#N)(C#N)C1(C#N)C#N | -21 |
| Cn1c(=O)c2[nH]c(-c3ccccc3)nc2n(C)c1=O | 1.88 |
| O=C(c1cc(O)c(O)c([N+](=O)[O-])c1)c1ccccc1F | -21.3 |
| CN(C)c1nc(N)c(C(=O)N=C(N)N)nc1Cl | 9.04 |
| O=C(O)CC1CCCc2ccccc2C1O (centres undefined) | -1.75 |
| C[C@@H](CN1CCC(Cc2ccccc2)CC1)[C@@H](O)c1ccc(O)cc1 | -7.99 |
| Ic1ccc(N2CCN(Cc3c[nH]c4ncccc34)CC2)cc1 | -3.35 |
| COc1ccccc1N1CCN(CCCCNS(=O)(=O)c2cccc3c(N(C)C)cccc23)CC1 | -11.7 |
| CC(=O)SCC[N+](C)(C)C | -2.24 |
| CN(C)C(N)=NCCC[C@H](N)C(=O)O | -1.68 |
| CCCCCCCCCCCCCCCC(=O)NCC(COP(=O)([O-])OCC[N+](C)(C)C)OCC (centres undefined) | 16.1 |
| CO/S(=N\S(=O)(=O)c1ccc(Cl)cc1)c1ccc([N+](=O)[O-])cc1 (centres undefined) | 6.2 |
| CC(C)NC[C@@H](O)c1ccc(O)c(O)c1 | 3.91 |
